Experiment [1] in a line: qHTS Assay for Identifying Gametocytocidal Compounds (AID 743244). Also: potency is read from the fitted curve at half-maximal effect.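 As to max response: % is scaled to controls: 0 for no effect and ±100 for the full control effect; actives lower the fluorescent signal which means gametocytes are killed.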 To be noted: P. falciparum 3D7 stage III-V gametocytes, alamarBlue, 72 h; max response: hits give low values. The essentials:
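P. falciparum 3D7 stage III–V gametocytes (20,000 cells/well) were exposed to compounds for 72 h at 37 °C, 5% CO2. AlamarBlue was then added for 24 h; decreased resorufin fluorescence (Ex 525/Em 598 nm) indicated loss of viability.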
(In general: qHTS replaces the single test concentration by a dilution series.)

A short description of experiment [2]: P-glycoprotein substrates identified in KB-8-5-11 adenocarcinoma cell line, qHTS therapeutic library screen (AID 1346987). Also: nearly all actives have a fitted effect of over 65% in size. Also: potency is read from the fitted curve at half-maximal effect. The essentials:
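Compounds are pinned in dose-response onto KB-8-5-11 cells (500 cells/well, colchicine-free medium) and left 72 h at 37 degree C. CellTiter-Glo luminescence then yields AC50 values.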

A further experiment relates to KB-3-1. Kind of experiment: Cytotoxic Profiling of Annotated Libraries Using Quantitative High-Throughput Screening (AID 1296008). Also: nearly all actives have a fitted effect of over 60% in size. Also: potency is read from the fitted curve at half-maximal effect. As to max response: % is scaled to controls: 0 for no effect and ±100 for the full control effect. The note with it: Five cell lines viability, CellTiter-Glo ATP luminescence, 48-72 h; max response: hits give low values. The essentials:
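Compounds were pin-transferred onto cells and incubated 48 or 72 hr at 37 degree Celsius, 95% humidity. CellTiter-Glo was added, plates sat 10 min at room temperature, then ATP-coupled luminescence was imaged as the viability read-out.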
(In general: Cellular ATP, detected with luciferase, serves as a proxy for viable cell number.)

The test system of another experiment is astro. Kind of experiment: Drug repurposing screens with cells derived from glioblastoma tumor samples (AID 1345199). Also: nearly all actives have a fitted effect of over 40% in size. Also: potency is read from the fitted curve at half-maximal effect. The note with it: viability, ATP luminescence, 48 h; series mostly up to 45.9 µM. The essentials: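 Primary testing used CD133+ neurospheres from four GBM patients, seven concentrations, 48 h exposure and ATP-based viability; confirmation added three slower-growing patient lines.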

The subject of experiment [3] is Zika virus NS2B-NS3 protease (unlinked complex). Description: Primary screen GU Rhodamine qHTS for Zika virus inhibitors: Unlinked NS2B-NS3 protease assay (AID 1347159). Also: % is scaled to controls: 0 for no effect and ±100 for the full control effect; nearly all actives have a fitted effect of over 60% in size. The essentials:
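Enzyme 25 nM in Tris-HCl pH 8.0 + 0.01% Tween 20; compounds up to 114 microM, 15 min RT dark; + Rhod110 substrate 1.5 microM; read t0 and 15 min; delta fluorescence → % inhibition → 4-parameter Hill fit.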

In experiment [4] the test system is Zika virus NS2B-NS3 protease (linked construct). Description: Primary screen NINDS Rhodamine qHTS for Zika virus inhibitors (AID 1347160). Also: % is scaled to controls: 0 for no effect and ±100 for the full control effect; nearly all actives have a fitted effect of over 55% in size. The method, boiled down: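 Enzyme (25 nM, linked NS2B-NS3) was preincubated 15 min with compound in 10 mM Tris-HCl pH 8.0, 0.01% Tween 20. Rhodamine110 substrate (1.5 microM) was then added and fluorescence read at start and after 15 min.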

Experiment [5] addresses Calcium and integrin-binding protein 1 (Homo sapiens) (UniProt Q99828). Kind of experiment: Primary qHTS for Identification of Calcium Integrin Binding Protein 1 (CIB1) Competitor (AID 1508620).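 Also: GST tagged CIB1 binding a fluorescein labelled alphaIIb integrin peptide tracer; top concentration of the series differs between compounds; % is scaled to controls: 0 for no effect and ±100 for the full control effect.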 The method, boiled down:
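Fluorescence polarization competition: CIB1-GST (1 uM final) preincubated with compound 15 min at room temperature, then FITC-labeled alphaIIb peptide (100 nM final) added for another 15 min. Polarization read at Ex 480/Em 540.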

Experiment [6] deals with Glutathione peroxidase 1 (Homo sapiens) (UniProt P07203). Description: Primary qHTS Assay for Inhibitors of Recombinant Selenoprotein Glutathione Peroxidase 1 (GPX1) (AID 1845191). Also: nearly all actives have a fitted effect of over 65% in size. The essentials:
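GPX1 10 nM, GR 100 nM, GSH 1 mM, NADPH 0.5 mM, CHP 0.5 mM (final). 30-min cpd preincubation, RT. Ex340/Em450 read t=0, t=15 min.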

Experiment [7] has as its target Phospholipid hydroperoxide glutathione peroxidase GPX4 (Homo sapiens) (UniProt P36969). Description: Primary qHTS Assay for Inhibitors of Recombinant Selenoprotein Glutathione Peroxidase 4 (GPX4) (AID 1845192). Also: % is scaled to controls: 0 for no effect and ±100 for the full control effect; nearly all actives have a fitted effect of over 65% in size. The method, boiled down:
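qHTS, GR-coupled: GPX4 200 nM + cpd 30 min RT → GSH 1 mM, NADPH 0.5 mM, GR 100 nM → CHP 0.5 mM start; fluor 340/450 at t0 and t15 min; no-enzyme wells as control.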

Experiment [8] is described as follows: Primary fluorescence-based thiol-reactive (MSTI) qHTS assay for identification of artifact compounds. (AID 1845221).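 Also: thiol-reactive compounds lower the probe fluorescence signal; nearly all actives have a fitted effect of over 65% in size.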 The essentials:
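qHTS titration of compound; 4 uM MSTI, PBS pH 7.4, 2% DMSO; 1 h RT, dark; fluorescence 525/598 nm; normalized to Acetyl-MSTI and MSTI; 4-parameter Hill fit.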

For experiment [9], the system named is Nanoluciferase (engineered Oplophorus gracilirostris luciferase). Kind of experiment: Primary Nanoluciferase (NLuc) qHTS assay for identification of artifact compounds. (AID 1845222).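 Also: NLuc secreted into diluted conditioned medium of S16 cells.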 The essentials:
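Using secreted nanoluciferase in S16 culture medium (0.22 um filtered, 1:55 dilution), compounds were preincubated 15 min at RT. Signal was generated with Nano-Glo reagent (1:100) over 5 min.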

The test system of the next experiment is CASKI. Description: Primary qHTS to identify gynecologic anti-cancer compounds using libraries of approved drugs and bioactive compounds (AID 1345084). Also: % is scaled to controls: 0 for no effect and ±100 for the full control effect; nearly all actives have a fitted effect of over 55% in size. The note with it: Gynecologic cancer cell panel viability, ATPlite luminescence, 48 h; series mostly up to 57.5 µM. The essentials:
(§1)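 Cells, 1,000 per well, were allowed to settle for 16 h at 37 C before compound addition. Five concentrations were tested for 48 h, and viability was read by ATPlite luminescence after 15 min at room temperature.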

In another experiment the test system is JEG-3. Described as above. To be noted: Gynecologic cancer cell panel viability, ATPlite luminescence, 48 h; series mostly up to 57.5 µM. The essentials: as §1
For the next experiment, the system named is OV90. The experiment is described as above. To be noted: Gynecologic cancer cell panel viability, ATPlite luminescence, 48 h; series mostly up to 57.5 µM. The method, boiled down:
as §1

A further experiment has as its system Tov-21-G. The description is as above. To be noted: Gynecologic cancer cell panel viability, ATPlite luminescence, 48 h; series mostly up to 57.5 µM. The essentials:
as §1

The target of experiment [10] is Luciferin 4-monooxygenase (Photinus pyralis) (UniProt P08659). Description: Primary firefly luciferase (FLuc) qHTS assay for identification of artifact compounds. (AID 1845220). Also: nearly all actives have a fitted effect of over 60% in size. To be noted: outcome: dose series up to 54.1 µM unless noted. The essentials: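 In this counter-screen for luciferase artifacts, test compounds met substrate (10 uM each luciferin and ATP) before 10 nM enzyme started the reaction. Light output was measured 5 min later.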

The structures appear in SMILES notation. Values joined by “and” are separate entries in the source; they are usually repeats but may differ in a detail not shown here. Equal entries are not always repeated. Unmarked numbers belong to inactive results. Results filed as inconclusive are left out. Active and inactive are the calls of the source. Calls follow the shape of the dose curve; as a rule, active = well fitted curve in the direction sought with a large enough effect; inconclusive = small, poorly fitted or top-dose-only effect, or another doubt; inactive = no such curve, though single readings can be large; an effect the other way counts as inactive or inconclusive.

Phospholipid hydroperoxide glutathione peroxidase GPX4 (Homo sapiens), sequence (P36969 whole entry, looked up): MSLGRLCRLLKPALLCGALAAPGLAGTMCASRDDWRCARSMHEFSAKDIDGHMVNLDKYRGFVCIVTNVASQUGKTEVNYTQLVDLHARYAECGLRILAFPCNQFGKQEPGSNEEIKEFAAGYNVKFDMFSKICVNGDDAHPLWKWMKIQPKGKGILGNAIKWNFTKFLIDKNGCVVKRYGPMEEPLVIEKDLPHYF
Glutathione peroxidase 1 (Homo sapiens), sequence (P07203 whole entry, looked up): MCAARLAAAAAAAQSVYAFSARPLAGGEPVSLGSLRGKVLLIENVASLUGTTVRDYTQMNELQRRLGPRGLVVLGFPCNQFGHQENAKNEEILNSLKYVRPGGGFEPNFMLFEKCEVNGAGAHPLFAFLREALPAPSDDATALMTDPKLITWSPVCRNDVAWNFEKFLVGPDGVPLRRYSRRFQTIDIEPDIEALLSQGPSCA
Calcium and integrin-binding protein 1 (Homo sapiens), sequence (Q99828 whole entry, looked up): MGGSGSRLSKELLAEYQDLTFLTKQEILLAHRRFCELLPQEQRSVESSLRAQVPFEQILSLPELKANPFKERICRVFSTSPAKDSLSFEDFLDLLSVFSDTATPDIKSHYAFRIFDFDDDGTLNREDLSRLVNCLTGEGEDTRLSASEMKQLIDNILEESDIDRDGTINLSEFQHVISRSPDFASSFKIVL

Regarding `CN[C@]1(c2ccccc2Cl)CCCCC1=O`, the max response is 1.48% in [1] and -15.2% in the experiment on KB-3-1. For the same compound, the Potency entry (in experiment [2]; in the experiment on astro) was “inactive” each time.

As for `COc1cc(C[C@H](C)N)c(OC)cc1C`, the max response in experiment [1] was -10.7%; in the experiment with KB-3-1, -5.3%. The Potency entry with astro is “inactive”.

As to `CC1=CC(=O)[C@@H](O)[C@]2(C)C3[C@@H](O)[C@@H]4OC(=O)[C@@H]([C@H]4C)[C@]3(C)C(=O)[C@H](O)[C@@H]12` (some centres not stated), the Potency result in experiment [3], in experiment [4], in [5], in experiment [6], in experiment [7] and in experiment [8] was “inactive” throughout. Further, the Potency entry (in experiment [9]; with CASKI; in the experiment with JEG-3; in the experiment with OV90; in the experiment with Tov-21-G) was “inactive” in each case.

As for `CCc1cc(OC)c(C[C@@H](C)N)cc1OC`, the max response is 0.694% in [1] and -13.5% in the experiment with KB-3-1. Moreover, the Potency entry (in experiment [2]; with astro) was “inactive” each time.

`O=C(O)CCCO`: the max response is 2.34% in [1] and 4.02% with KB-3-1. For the same compound, the Potency entry (in [2]; in the experiment on astro) was “inactive” each time.

Take `CCCCNC(C)(C)[P+](=O)O`: the max response in experiment [1] is -17.6%; with KB-3-1, 5.36%. Also, the Potency result (in [2]; in the experiment with astro) was “inactive” each time.

Regarding `C/C=C(\CC)C(=O)NC(N)=O`, the max response in experiment [1] was -0.86%; in the experiment with KB-3-1 it was -1.21%. Moreover, the Potency entry (in experiment [2]; in the experiment on astro) was “inactive” throughout.

In the case of `N#Cc1ccc(N2CCN(C(=O)COc3ccc4[nH]cc(CCN)c4c3)CC2)cc1`, the Potency entry in experiment [2], in experiment [3], in experiment [4], in experiment [5], in [6] and in experiment [7] was “inactive” throughout. The Potency entry (in experiment [8]; in experiment [9]; in the experiment with CASKI; with JEG-3; with OV90) was “inactive” throughout. For the same compound, in experiment [10], the compound was called inactive. Besides, the max response in the experiment on KB-3-1 is -19.2%.

As for `CC(C)=CCN1CC[C@]2(C)c3cc(O)ccc3C[C@H]1[C@H]2C`, the max response in experiment [1] is 2.13%; in the experiment with KB-3-1, -17.1%. Further, the Potency entry (in experiment [6]; in [7]; in the experiment on astro) was “inactive” each time.

With `O.O.O.O=C([O-])C(O)C(O)C(=O)[O-].O=C([O-])C(O)C(O)C(=O)[O-].[K+].[K+].[Sb].[Sb]` (configuration not stated), the Potency in [1] is 708 nM (active). Further, the max response in the experiment with KB-3-1 is -33.9%.

In the case of `CCC(=O)O[C@H]1[C@@H](N2CCCCC2)C[C@H]2[C@@H]3CC[C@H]4C[C@H](OC(C)=O)[C@@H](N5CCCCC5)C[C@]4(C)[C@H]3CC[C@@]21C`, the Potency result (in [2]; in the experiment with astro) was “inactive” throughout. Moreover, the max response in the experiment with KB-3-1 was -10.6%.

As to `O=Cc1ccccc1`, the max response in experiment [1] was -4.29%; in the experiment with KB-3-1, -11.1% and 0.83%. In addition, the Potency entry (in [2]; in the experiment with astro) was “inactive” each time.

Take `CC(=O)O[C@H]1C[C@H](O[C@H]2[C@@H](O)C[C@H](O[C@H]3[C@@H](O)C[C@H](OC4CC[C@@]5(C)C(CC[C@@H]6[C@@H]5CC[C@]5(C)[C@@H](C7=CC(=O)OC7)[C@@H](O)C[C@]65O)C4)O[C@@H]3C)O[C@@H]2C)O[C@H](C)[C@H]1O[C@@H]1O[C@H](CO)[C@@H](O)[C@H](O)[C@H]1O` (some centres not stated): the max response in experiment [1] is 7.87%. The Potency in experiment [2] was 1300 nM (active); in the experiment on KB-3-1, 1300 nM (active); in the experiment with astro it was 708 nM (active).

As to `CCOP(=S)(OCC)SCSc1ccc(Cl)cc1`, the max response in experiment [1] was -1.21%; in the experiment on KB-3-1, -9.26%. For the same compound, the Potency entry (in [2]; in the experiment with astro) was “inactive” throughout.

As to `O=C1CN=C(c2ccccc2)c2cc(Cl)ccc2N1`, the results for the max response (in [1]; with KB-3-1) were 38.4% and -13.7%, respectively. The Potency result (in experiment [2]; in the experiment on astro) was “inactive” each time.

As for `Oc1ccc2c3c1O[C@H]1[C@@H](O)C=C[C@H]4[C@H](C2)NCC[C@@]341`, the max response in experiment [1] is 8.16%; in the experiment with KB-3-1, -12.5%. In addition, the Potency entry (in experiment [2]; with astro) was “inactive” each time.

These data come from PubChem BioAssay (NCATS).
